Screens: PubChem, National Center for Advancing Translational Sciences (NCATS)
ELG1 genotoxic = induces genotoxicity in HEK293T cells with luciferase-tagged ELG1 | 330,000 tested, 1.3% active | AID 504466 | Potency, µM (titrated, usually from 46 µM), inactives show at the top dose activity change, positive = activation, most hits filed as activators | HEK293T ELG1-luciferase reporter, luminescence, 16 h; note: % of control where 0% means no effect; nearly all actives have a fitted effect of over 60% in size
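16 hr compound incubation (37 °C, 5% CO2) of HEK293T cells carrying luciferase-tagged ELG1; luciferase then measured by ONE-Glo luminescence after 30 min at RT.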
Luc counter = counter-screen: inhibitors of Kinase-Glo firefly luciferase | Q27757 | Kinase-Glo luciferase, ATP luminescence, 8 min | Potency, µM (highest dose often 38.3 µM), inactives show at the highest dose activity change, negative = inhibition, most hits filed as inhibitors | 200,000 tested, 0.28% active | AID 1379; note: % is set by controls: 0 for no effect and ±100 for the full control effect; nearly all actives have a fitted effect of over 60% in size
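Substrate mix (final 50 mM imidazole pH 7.2, 50 mM KCl, 7 mM MgCl2, 10 uM ATP, 0.01% Tween 20, 0.05% BSA) plus pin-tool compound, then Kinase-Glo detection mix; 8 min ambient, luminescence read.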
SMN2 splice up = increases expression of the SMN2 splice variant. HEK293 SMN2-luciferase splicing reporter, luminescence, 30-36 h. Potency, µM (highest dose often 46.1 µM), inactives show top-dose activity change, positive = activation, usual class: activators. 210,000 tested, 2.8% active. AID 1458; note: % of control where 0% means no effect; nearly all actives have a fitted effect of over 55% in size
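qHTS luciferase splicing reporter: luminescence rises when SMN2 exon 7 is included in transfected HEK293 cells. Compound exposure lasted 30-36 h at 37C, with 4.5 mM final sodium butyrate as control, followed by a ONE-Glo read.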
NPC1 prom act = activators of NPC1 promoter | AID 485313 | Huh7 NPC1 promoter luciferase reporter, 24 h | Potency, µM (titrated, usually from 9.22 µM), for inactives: top-dose activation, hits mostly activators | 320,000 tested, 2.4% active; note: % of control where 0% means no effect; nearly all actives have a fitted effect of over 60% in size
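Luminescence read-out of NPC1 promoter-driven luciferase in stably transfected Huh7 cells; compounds delivered in DMSO and left 24 h at 37C, 5% CO2, qHTS titration format.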
FLuc counter = counter-screen for miR-21 project: firefly luciferase inhibitors or activators; P08659; Potency, µM (series often up to 57.5 µM), inactives show at the top dose activity change, negative = inhibition, actives largely listed as inhibitors; purified FLuc, Km substrates, luminescence inhibition; 360,000 tested, 6.9% active;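 note: plate controls were vehicle for no effect and reference inhibitor for full effect; nearly all actives have a fitted effect of over 55% in size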
Target sequence (P08659 whole entry, looked up): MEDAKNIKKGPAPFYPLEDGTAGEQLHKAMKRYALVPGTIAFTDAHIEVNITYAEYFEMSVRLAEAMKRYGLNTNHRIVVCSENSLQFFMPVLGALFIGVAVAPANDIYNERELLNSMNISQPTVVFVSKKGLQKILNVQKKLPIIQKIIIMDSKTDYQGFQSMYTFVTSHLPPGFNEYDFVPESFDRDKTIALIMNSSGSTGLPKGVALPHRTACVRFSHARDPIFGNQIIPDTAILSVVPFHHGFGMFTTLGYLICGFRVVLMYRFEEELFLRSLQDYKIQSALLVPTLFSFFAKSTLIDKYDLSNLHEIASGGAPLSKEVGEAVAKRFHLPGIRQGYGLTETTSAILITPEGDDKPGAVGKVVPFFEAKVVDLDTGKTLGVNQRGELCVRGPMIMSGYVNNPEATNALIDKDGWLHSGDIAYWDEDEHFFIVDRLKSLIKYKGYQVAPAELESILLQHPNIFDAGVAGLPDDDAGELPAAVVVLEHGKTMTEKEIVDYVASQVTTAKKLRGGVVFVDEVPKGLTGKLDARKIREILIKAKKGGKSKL
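Purified P. pyralis luciferase (10nM final) with 10uM D-luciferin and 10uM ATP (Km levels) in 50mM Tris acetate pH 7.5, 10mM Mg acetate, 0.01% Tween-20, 0.05% BSA; qHTS 6-point titration, ~60 µM downward; luminescence read.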
Rab9 promoter act = Rab9 promoter activation; Potency, µM (doses to about 9.22 µM), for the others: top-dose activation, negative = inhibition, most hits filed as activators; Huh7 Rab9 promoter-luciferase reporter, luminescence, 24 h; 320,000 tested, 2.8% active; AID 485297; note: % of control where 0% means no effect; nearly all actives have a fitted effect of over 60% in size
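Quantitative HTS format; Huh7 Rab9-luciferase reporter cells (1500/well) receive compound 2 h post-plating, incubate 24 h at 37 °C, then get luciferase reagent for 10 min before luminescence reading.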
An asterisk follows results filed as active. Only some compounds are listed: those with a hit (about 7.5% of all), similar ones and a draw of the others. Calls come from the whole dose curve; as a rule, active = well fitted curve in the direction sought with a large enough effect; inconclusive = small, poorly fitted or top-dose-only effect, or another doubt; inactive = no such curve, though single readings can be large; an effect the other way counts as inactive or inconclusive. Potency is the fitted concentration of half-maximal effect.

How did C/C(=N/NC(=O)c1ccc(Br)o1)c1cccc(NC(=O)c2ccc(C)o2)c1 do in these assays?
ELG1 genotoxic: -2%; Luc counter: 0%; SMN2 splice up: 13%; NPC1 prom act: 1%; FLuc counter: 11µM*; Rab9 promoter act: 13%

What do the screens show for `Cn1c(NC(=O)c2ccccc2NC(=O)C(C)(C)C)nc2ccccc21`?
ELG1 genotoxic: -41%; Luc counter: 3%; SMN2 splice up: -2%; NPC1 prom act: -4%; FLuc counter: 27µM*; Rab9 promoter act: -2%

What do the screens show for `O=C(Nc1ccc([N+](=O)[O-])cc1)C(=O)Nc1cccc(C(=O)O)c1`?
ELG1 genotoxic: inconclusive; NPC1 prom act: inconclusive; FLuc counter: 0.019µM*; Rab9 promoter act: inconclusive

What do the screens show for `COC(=O)c1ccc(OCC(=O)c2cccc(OC)c2)cc1`?
ELG1 genotoxic: inconclusive; Luc counter: -5%; SMN2 splice up: 5.6µM*; NPC1 prom act: inconclusive; FLuc counter: 24µM*; Rab9 promoter act: inconclusive

Results for O=C(NCc1ccccc1)C(=O)Nc1c2c(nn1-c1ccccc1)CSC2 ?
FLuc counter: -2%

What do the screens show for `Cc1ccc(NC(=O)ON=C2CCCC2)cc1`?
ELG1 genotoxic: 21µM*; Luc counter: 0%; SMN2 splice up: inconclusive; NPC1 prom act: inconclusive; FLuc counter: 8.5µM*; Rab9 promoter act: 3.5µM*

What do the screens show for `O=C(N/N=C/c1ccsc1)c1c[nH]c2ccccc12`?
ELG1 genotoxic: 16µM*; NPC1 prom act: 3.5µM*; FLuc counter: 11µM*; Rab9 promoter act: 2.8µM*

What do the screens show for `O=C(N/N=C/c1ccc(N2CCOCC2)cc1)c1ccncc1`?
ELG1 genotoxic: 0%; NPC1 prom act: 2%; FLuc counter: inconclusive; Rab9 promoter act: -7%

Results for O=C(N/N=C/c1cccs1)c1cccc(NC(=O)c2ccccc2Cl)c1 ?
ELG1 genotoxic: 1%; Luc counter: -2%; SMN2 splice up: 1%; NPC1 prom act: 10%; FLuc counter: 24µM*; Rab9 promoter act: 8%

Results for CCc1nnc(N/N=C/c2ccccc2F)n1N ?
ELG1 genotoxic: 0%; Luc counter: -3%; SMN2 splice up: -36%; NPC1 prom act: 5%; FLuc counter: 5%; Rab9 promoter act: 11%

Results for COc1ccc(NC(=O)Nc2nc3c(s2)CCCC3)cc1 ?
ELG1 genotoxic: 18%; Luc counter: 1%; SMN2 splice up: 13µM*; NPC1 prom act: 4µM*; FLuc counter: 4.8µM*; Rab9 promoter act: 1.8µM*

How did NC(CCC(=O)NC(CCSC(CC(=O)O)C(=O)O)C(=O)NCC(=O)O)C(=O)O (stereo not drawn) do in these assays?
Luc counter: -3%; SMN2 splice up: 3%

How did O=C(OCC1COc2ccccc2O1)c1ccccc1F (stereo not drawn) do in these assays?
ELG1 genotoxic: 11%; Luc counter: -6%; SMN2 splice up: -1%; NPC1 prom act: 1%; FLuc counter: 6µM*; Rab9 promoter act: 2%

What do the screens show for `Cc1cc(C(=O)COC(=O)CNC(=O)c2ccco2)c(C)n1Cc1ccco1`?
ELG1 genotoxic: 0%; Luc counter: 1%; SMN2 splice up: 17%; NPC1 prom act: 2%; FLuc counter: inconclusive; Rab9 promoter act: -5%

What do the screens show for `CCOc1ccc2[nH]c(C(=O)N/N=C/c3cc(OC)c(OC)c(OC)c3)cc2c1`?
ELG1 genotoxic: -11%; NPC1 prom act: 18%; FLuc counter: 4.8µM*; Rab9 promoter act: 8%

Results for NS(=O)(=O)c1ccc(NC(=S)N2CCN(C(=O)C3CCCO3)CC2)cc1 (stereo not drawn) ?
ELG1 genotoxic: -13%; NPC1 prom act: 16%; FLuc counter: 4.8µM*; Rab9 promoter act: 0%

How did Cc1ccc(-c2csc(NC(=O)CSC3=NCCS3)n2)cc1 do in these assays?
ELG1 genotoxic: inconclusive; Luc counter: -3%; SMN2 splice up: 19%; NPC1 prom act: 12%; FLuc counter: 13µM*; Rab9 promoter act: 18%

What do the screens show for `CC(=O)N1CCC2(CCCN(c3ccc(-c4ccccc4)cc3)C2)CC1`?
Luc counter: 0%; SMN2 splice up: -38%

Results for O=C(/C=C/c1ccc2c(c1)OCO2)N1CCCCC1 ?
ELG1 genotoxic: inconclusive; NPC1 prom act: 3.5µM*; FLuc counter: 12µM*; Rab9 promoter act: 1.6µM*

How did CCOC(=O)CN1C(=O)C(Sc2n[nH]c(-c3ccccc3)n2)CCc2ccccc21 (stereo not drawn) do in these assays?
ELG1 genotoxic: -5%; Luc counter: -2%; SMN2 splice up: -19%; NPC1 prom act: -4%; FLuc counter: 5%; Rab9 promoter act: -1%

What do the screens show for `N/C(=N\OC(=O)c1ccc(Cl)cc1)c1ccc(Cl)cc1`?
ELG1 genotoxic: inconclusive; Luc counter: -7%; SMN2 splice up: inconclusive; NPC1 prom act: inconclusive; FLuc counter: 3µM*; Rab9 promoter act: inconclusive

What do the screens show for `COc1ccc(C(=O)c2ccc(Cl)cc2)cc1`?
ELG1 genotoxic: 21µM*; Luc counter: -1%; SMN2 splice up: -9%; NPC1 prom act: 15%; FLuc counter: inconclusive; Rab9 promoter act: 27%

Results for O=C(NCCO)c1ccc(-c2nnc(Nc3ccc(OC(F)(F)Cl)cc3)c3ccccc23)cc1 ?
SMN2 splice up: -92%; FLuc counter: 1%

How did COc1cc(Cl)ccc1OCc1cc(C(=O)N(C)Cc2nnc(C)o2)no1 do in these assays?
ELG1 genotoxic: inconclusive; NPC1 prom act: 29%; FLuc counter: inconclusive; Rab9 promoter act: 26%

What do the screens show for `O=C(Nc1ccc(F)cc1F)c1csc(-c2ccncc2)n1`?
ELG1 genotoxic: 9%; Luc counter: 4%; SMN2 splice up: 9%; NPC1 prom act: 15%; FLuc counter: inconclusive; Rab9 promoter act: 11%

How did COc1ccc(C)cc1Nc1n[n+](-c2ccccc2)c(-c2ccc(N(C)C)cc2)s1 do in these assays?
ELG1 genotoxic: -4%; NPC1 prom act: -21%; FLuc counter: 0%; Rab9 promoter act: -7%

What do the screens show for `Cc1cc(=O)oc2cc(OCC(=O)Nc3nccs3)ccc12`?
ELG1 genotoxic: 10µM*; NPC1 prom act: 2µM*; FLuc counter: 5.4µM*; Rab9 promoter act: 4µM*

How did CS(=O)(=O)c1ccc(Cl)c(NC(=O)COC(=O)CNC(=O)c2sc3ccccc3c2Cl)c1 do in these assays?
ELG1 genotoxic: -4%; NPC1 prom act: 0%; FLuc counter: 15µM*; Rab9 promoter act: -1%
